Reference: PubChem BioAssay (NCI)
Compounds without any hit were thinned out: in the full panel of roughly 79,000, 15% have a hit. Values without a mark were called inactive. Active and inactive are the calls of the source. Rule as the data show it: active = growth inhibition above about 70%; inactive = the rest.

Assay: NCI Yeast Anticancer Drug Screen. Data for the sgs1 mgt1 strain (AID 161);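 also: 0% = growth of cultures given vehicle only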
Settings: S. cerevisiae sgs1 mgt1 strain, at 50.0 µM, hits give high values
Method: Growth inhibition of yeast strains with defined genetic alterations is measured as a screen for potential anti-cancer activity. Selected strains with alterations in DNA damage repair or cell cycle control were exposed to compounds and growth inhibition was measured relative to vehicle treated controls. The strain used in this assay is sgs1 mgt1

In order of falling growth inhibition:
1. Cc1ccc(C2=NO[C@@H]3C(=O)N(c4ccc(Cc5ccc(N6C(=O)[C@H]7C(c8ccc(C)cc8)=NO[C@H]7C6=O)cc5)cc4)C(=O)[C@H]23)cc1  29.1%
2. COC(=O)N/N=C(\C(=O)Nc1cccc([N+](=O)[O-])c1)c1nc2ccc([N+](=O)[O-])cc2[nH]c1=O  25%
3. CN(C)c1ccc(C=C(c2ccc(N)cc2)c2ccc(N)cc2)cc1  24.3%
4. CCN(CC)CCNc1ccc2ncn3c4c(OC)cccc4c(=O)c1c23  21.8%
5. c1ccc(-c2cc3c4ccccc4ccn3c2)cc1  20.2%
6. COC(=O)c1cc(=O)c2scc(C)[n+]2[nH]1  18.9%
7. CC(=O)OC1C(C)OC(n2cnc3c(=O)[nH]cnc32)C(OC(C)=O)C1OC(C)=O (stereo not given)  16.4%
8. Cc1cc(COCCN(C)C)on1  14.9%
9. CCCCCc1c(Cl)nc(Cl)nc1Cl  12.3%
10. COC(=O)c1ccc2cc1Nc1c(C#N)cnc(=S)n1-2  11.2%
11. O=S1(=O)c2ccc(cc2)N=CC=Nc2ccc1cc2  10%
12. CC(=O)OCc1cccc(O)c1C(=O)CCC=C(C)C  8.15%
13. CCOC(=O)Cn1/c(=N/N=C(\C)c2ccc([N+](=O)[O-])o2)sc2cc(Cl)ccc21  4.8%
14. CCN(CC)CCNCc1ccc(Cl)cc1  3.95%
15. c1ccc2c(c1)c1c(n2CCOCCN2CCCC2)CCCC1  2.45%
16. CC(=O)Nc1ccc(N)cc1-c1ccc(N)cc1  1.5%
17. Cn1nnnc1CC(=O)O  1.15%
18. CCOC(=O)c1[nH]c2nc(N)ncc2c(=O)c1C  -0.15%
19. CCCC(=O)N(CC)CC  -0.8%
20. O=C1NC(=O)C(c2ccccc2)(C2CCOCC2)N1 (stereo not given)  -2.65%
21. CC(C)=C1CC(=O)NC1=O  -3.2%
22. CC(C)c1ccc(N=Nc2ccc(N(C)C)cc2)cc1  -4.55%
23. CC1=CC(=O)C(C(O)(C(F)(F)F)C(F)(F)F)C(C)(C)C1 (stereo not given)  -5.45%
24. CC(C)CCCC(C)CCCl (stereo not given)  -5.85%
25. CC(=O)CC1CCc2ccc3ccccc3c2C1c1cccc2ccccc12 (stereo not given)  -6.85%
26. OC(COc1ccc2ccccc2c1)COc1ccc2ccccc2c1  -7.85%
27. O=C1c2cc3c(cc2CC12Cc1cc4c(cc1C2)CCC4)CCC3  -8%
28. COC(=O)c1nc(N)[nH]c(=O)c1-c1ccc(Cl)cc1  -10.9%
29. COc1cc2c(cc1OC)C(NC(C)C)CCCC2 (stereo not given)  -13.8%
30. CC12CC3CC(C1)CC(NCCO)(C3)C2  -14.3%
31. NNS(=O)(=O)c1ccc(/C=C2\NC(=O)NC2=O)cc1  -17.2%
32. O=C(O)/C=C/C(=O)Nc1cccc(C(F)(F)F)c1  -17.5%
33. CC(NC(=O)C(N)CC(=O)O)C(=O)OC12CC3CC(CC(C3)C1)C2 (stereo not given)  -22.6%
34. CCCCN(CCCC)C(=Nc1ccccc1)N(CCCC)CCCC  -23.8%
35. COCn1cnc2c(=O)n(-c3ccc(OC)cc3)c(=S)n(-c3ccc(OC)cc3)c21  -28.9%
36. O=C(O)c1c(O)ccc(O)c1C(=O)O  -29.7%
37. COC(=O)c1cc(-c2cccnc2)[nH]c(=O)c1C#N  -39.9%
38. CC(=O)OCCn1cnc2c(NCC=C(C)C)ncnc21  -40%

In the case of `CCN(CC)C(=S)N/N=C/c1ccccn1`, the growth inhibition is reported as 91% (active).
For `CC(NC1=CC(=O)c2cccnc2C1=O)C(O)c1ccccc1` (stereo not given), the growth inhibition was 72.1% (active).
